Records with an inconclusive call do not appear. Activity calls are given as the source filed them. The call rests on the fitted dose curve; in most records, active means well fitted curve in the direction sought with a large enough effect; inconclusive means small, poorly fitted or top-dose-only effect, or another doubt; inactive means no such curve, though single readings can be large; an effect the other way counts as inactive or inconclusive. Positions of bridges follow the written chain, without caps; N, C: chain ends. Non-standard residues stand in square brackets, D forms with d. Residues, ends and D or L forms follow the SMILES beside them. ξ: configuration not given here. *: point of attachment. Octanoyl(6-Me) = CCC(C)CCCCC(=O)*; ξThr(3R) = C[C@@H](O)C(N)C(=O)O; dDab = NCC[C@@H](N)C(=O)O; Dab = NCC[C@H](N)C(=O)O
Legend:
[1] = P-glycoprotein substrates identified in KB-8-5-11 adenocarcinoma cell line, qHTS therapeutic library screen (AID 1346987); details: KB-8-5-11 (P-gp overexpressing) viability, CellTiter-Glo, 72 h; series mostly up to 44.5 µM; further: nearly all actives have a fitted effect of over 65% in size
How it was run: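 Luminescence from CellTiter-Glo, read 5 min after addition, quantified survival of KB-8-5-11 (P-gp-overexpressing) cells exposed to compounds for 72 h. AC50 was derived from concentration-response curves.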

[2] = NS1 protein of Zika virus - qHTS assay to identify small molecule inhibitors in human HEK 293 cells (AID 1347053); details: HEK293 ZIKV MR766 infection, NS1 TR-FRET, 24 h; series mostly up to 46.1 µM; further: nearly all actives have a fitted effect of over 55% in size
How it was run: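 In this cell-based screen, HEK 293 cultures received compound for one hour before Zika MR766 at MOI = 0.5. NS1 was quantified 24 hours later by TR-FRET, normalized to virus-free wells and infected wells.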

[3] = qHTS of pediatric cancer cell lines to identify multiple opportunities for drug repurposing: Primary screen for TC32 cells (AID 1347089); details: TC32 Ewing sarcoma viability, CellTiter-Glo luminescence, 48 h; series mostly up to 45.8 µM; further: nearly all actives have a fitted effect of over 60% in size
How it was run: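 qHTS, TC32, 48 h drug treatment, CellTiter-Glo luminescence as a proxy for metabolically active cells; primary top concentration 46 µM (MIPE 11-pt, NPC 8-pt); confirmatory 11-pt.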

[4] = qHTS of pediatric cancer cell lines to identify multiple opportunities for drug repurposing: Primary screen for DAOY cells (AID 1347090); details: DAOY medulloblastoma viability, CellTiter-Glo luminescence, 48 h; series mostly up to 46 µM; further: nearly all actives have a fitted effect of over 55% in size
How it was run: (§1)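 Viability measured as metabolically active cells via CellTiter-Glo luminescence following 48 hours of compound exposure, 11-point dilutions in confirmatory testing. 500-1,000 cells/well plated 5 hours before dosing; controls were DMSO and 2.3 µM bortezomib.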

[5] = qHTS of pediatric cancer cell lines to identify multiple opportunities for drug repurposing: Primary screen for A673 cells (AID 1347092); details: A673 Ewing sarcoma viability, CellTiter-Glo ATP luminescence, 48 h; series mostly up to 46 µM; further: nearly all actives have a fitted effect of over 45% in size
How it was run: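 Luminescence from CellTiter-Glo, taken after 15 min at room temperature, served as the proxy for metabolically active cells following 48 h treatment. Both potency and efficacy were taken from curves fitted to the titration data.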

[6] = qHTS of pediatric cancer cell lines to identify multiple opportunities for drug repurposing: Primary screen for BT-37 cells (AID 1347094); details: BT-37 viability, CellTiter-Glo luminescence, 48 h; series mostly up to 57.3 µM
How it was run: (§2)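 Luminescence from CellTiter-Glo served as readout of metabolically active cells after 48 h compound exposure. Titrations: MIPE 11-point, from 0.78 nM; NPC 8-point, from 0.59 nM (final). Concentration-response curves came straight from the primary screen.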

[7] = qHTS of pediatric cancer cell lines to identify multiple opportunities for drug repurposing: Primary screen for NB-EBc1 cells (AID 1347095); details: NB-EBc1 neuroblastoma viability, CellTiter-Glo luminescence, 48 h; series mostly up to 46 µM
How it was run: as §2

[8] = qHTS of pediatric cancer cell lines to identify multiple opportunities for drug repurposing: Primary screen for U-2 OS cells (AID 1347096); details: U-2 OS viability, CellTiter-Glo luminescence, 48 h; series mostly up to 46 µM; further: nearly all actives have a fitted effect of over 50% in size
How it was run: (§3)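 Viability after 48 h compound treatment at 37C, 500-1,000 cells/well, read as ATP luminescence with CellTiter-Glo. Primary screens used 11-point (MIPE, 0.78 nM-46 µM) or 8-point (NPC, 0.59 nM-46 µM) final concentrations; follow-up screens used 11-point dilutions.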

[9] = qHTS of pediatric cancer cell lines to identify multiple opportunities for drug repurposing: Primary screen for Saos-2 cells (AID 1347097); details: Saos-2 viability, CellTiter-Glo ATP luminescence, 48 h; series mostly up to 46 µM; further: nearly all actives have a fitted effect of over 40% in size
How it was run: as §2

[10] = qHTS of pediatric cancer cell lines to identify multiple opportunities for drug repurposing: Primary screen for LAN-5 cells (AID 1347100); details: LAN-5 neuroblastoma viability, CellTiter-Glo luminescence, 48 h; series mostly up to 46 µM
How it was run: as §3

[11] = qHTS of pediatric cancer cell lines to identify multiple opportunities for drug repurposing: Primary screen for BT-12 cells (AID 1347101); details: BT-12 viability, CellTiter-Glo luminescence, 48 h; series mostly up to 57.3 µM; further: nearly all actives have a fitted effect of over 25% in size
How it was run: (§4)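 Cells (500-1,000/well) rested 5 h, then received compounds for 48 h; metabolically active cells were measured by CellTiter-Glo luminescence. Final concentrations spanned up to 46 µM (MIPE, 11-point) or 0.59 nM-46 µM (NPC, 8-point) in primary screens, 11-point in follow-ups.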

[12] = qHTS of pediatric cancer cell lines to identify multiple opportunities for drug repurposing: Primary screen for Rh18 cells (AID 1347102); details: Rh18 rhabdomyosarcoma viability, CellTiter-Glo luminescence, 48 h; series mostly up to 46 µM; further: nearly all actives have a fitted effect of over 65% in size
How it was run: as §3

[13] = qHTS of pediatric cancer cell lines to identify multiple opportunities for drug repurposing: Primary screen for SK-N-MC cells (AID 1347093); details: SK-N-MC viability, CellTiter-Glo luminescence, 48 h; series mostly up to 46 µM
How it was run: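 Metabolically active cells were quantified by ATP-dependent luminescence (CellTiter-Glo, 15 min at room temperature) following 48 h treatment. Cells had been plated at 500-1,000 per well and settled for 5 h beforehand.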

[14] = qHTS of pediatric cancer cell lines to identify multiple opportunities for drug repurposing: Primary screen for SK-N-SH cells (AID 1347098); details: SK-N-SH viability, CellTiter-Glo luminescence, 48 h; series mostly up to 57 µM; further: nearly all actives have a fitted effect of over 65% in size
How it was run: as §4

[15] = qHTS of pediatric cancer cell lines to identify multiple opportunities for drug repurposing: Primary screen for NB1643 cells (AID 1347099); details: NB1643 neuroblastoma viability, CellTiter-Glo luminescence, 48 h; series mostly up to 46 µM; further: nearly all actives have a fitted effect of over 50% in size
How it was run: as §2

[16] = qHTS of pediatric cancer cell lines to identify multiple opportunities for drug repurposing: Primary screen for SJ-GBM2 cells (AID 1347091); details: SJ-GBM2 viability, CellTiter-Glo luminescence, 48 h; series mostly up to 46 µM
How it was run: as §1

Measured: Potency
Potency means the concentration at half of the fitted maximal effect.

CC[C@H](CC[C@@H](C)[C@H]1CC[C@H]2[C@@H]3CC=C4C[C@@H](O)CC[C@]4(C)[C@@H]3CC[C@]12C)C(C)C
not listed: [13] | [14] | [15] | [16]
inactive: all other assays above

CC(C=CC=C(C)C=CC1=C(C)CCCC1(C)C)=CC=CC=C(C)C=CC=C(C)C=CC1=C(C)CCCC1(C)C
active: [4] 18.7 µM | [5] 5.9 µM | [13] 7.43 µM
inactive: [1] | [2] | [3] | [6] | [8] | [11] | [12]

CCC(C)CCCCC(=O)N[C@@H](CCN)C(=O)NC(C(=O)N[C@H](CCN)C(=O)N[C@@H]1CCNC(=O)C([C@@H](C)O)NC(=O)[C@@H](CCN)NC(=O)[C@@H](CCN)NC(=O)[C@@H](CC(C)C)NC(=O)[C@H](Cc2ccccc2)NC(=O)[C@H](CCN)NC1=O)[C@@H](C)O (stereo partly drawn) ({Octanoyl(6-Me)}-[Dab][ξThr(3R)][dDab][dDab][Dab]F[dL][dDab][dDab][ξThr(3R)]; lactam 4-C)
not listed: [7] | [16]
inactive: all other assays above

CC(Cc1ccc(O)c(O)c1)(NN)C(=O)O (centres undefined)
inactive: [1] | [2] | [3] | [4] | [16] | [8] | [14] | [11] | [12]

C[C@](Cc1c[nH]c2ccccc12)(NC(=O)OC1C2CC3CC(C2)CC1C3)C(=O)NC[C@H](NC(=O)CCC(=O)O)c1ccccc1 (some centres undefined)
active: [13] 20.9 µM
not listed: [5] | [6] | [10] | [11] | [14] | [15]
inactive: all other assays above

Cc1ccc([N+](=O)[O-])cc1S(=O)(=O)N(C)N=Cc1cnc2ccc(Br)cn12
active: [1] 0.0209 µM | [2] 0.118 µM | [3] 0.0829 µM | [4] 0.235 µM | [16] 0.118 µM | [5] 0.0074 µM | [8] 0.118 µM | [9] 0.187 µM | [14] 0.0108 µM | [15] 0.0042 µM | [10] 0.0083 µM | [11] 0.0343 µM | [12] 0.148 µM

C[C@@H](Cc1cc2c(c(C(N)=O)c1)N(CCCO)CC2)NCCOc1ccccc1OCC(F)(F)F
not listed: [11] | [16]
inactive: all other assays above

CC(C)(O)[C@H]1CC[C@@](C)([C@H]2[C@@H](O)C[C@@]3(C)[C@@H]4C[C@H](O[C@@H]5O[C@H](CO)[C@@H](O)[C@H](O)[C@@H]5O)[C@H]5C(C)(C)[C@@H](O[C@@H]6OC[C@@H](O)[C@H](O)[C@@H]6O)CC[C@@]56C[C@@]46CC[C@]23C)O1
not listed: [16]
inactive: all other assays above

O=C(Nc1ccc(Oc2ccnc3[nH]ccc23)c(F)c1)c1cccn(-c2ccc(F)cc2)c1=O
active: [16] 16.6 µM | [9] 20.9 µM
not listed: [5] | [7] | [13]
inactive: all other assays above

CC(C)(O)CC[C@@H](O)[C@](C)(O)[C@H]1CC[C@@]2(O)C3=CC(=O)[C@@H]4C[C@@H](O)[C@@H](O)C[C@]4(C)[C@@H]3CC[C@]12C
not listed: [5] | [9] | [13] | [14] | [15]
inactive: all other assays above

CN(C)CC[C@H](c1ccc(Cl)cc1)c1ccccn1
active: [4] 23.5 µM | [13] 10.5 µM
not listed: [5] | [14] | [15]
inactive: all other assays above

O=C(CCCCCCC(=O)Nc1cccnc1)NO
inactive: [2]
active: [1] 18.7 µM | [3] 20.8 µM | [4] 14.8 µM | [5] 11.8 µM | [13] 2.96 µM | [6] 19.3 µM | [7] 4.18 µM | [8] 11.8 µM | [9] 13.2 µM | [14] 6.07 µM | [15] 2.96 µM | [10] 2.64 µM | [11] 10.9 µM | [12] 4.69 µM

CC[C@H]1OC(=O)[C@H](C)[C@@H](O[C@H]2C[C@@](C)(OC)[C@@H](O)[C@H](C)O2)[C@H](C)[C@@H](O[C@@H]2O[C@@H](C)C[C@H](N(C)C)[C@@H]2O)[C@](C)(O)C[C@@H](C)C(=O)[C@H](C)[C@@H](O)[C@]1(C)O
not listed: [5] | [6] | [13]
inactive: all other assays above

OC[C@@H](O)[C@@H](O)[C@H](O)[C@@H](O)CO
not listed: [16]
inactive: all other assays above

CC(=O)[C@]1(O)Cc2c(O)c3c(c(O)c2[C@@H](O[C@H]2C[C@H](N)[C@@H](O)[C@H](C)O2)C1)C(=O)c1ccccc1C3=O
active: [1] 0.833 µM | [2] 1.05 µM | [3] 0.587 µM | [4] 0.935 µM | [5] 0.148 µM | [13] 0.118 µM | [6] 0.193 µM | [7] 0.0372 µM | [14] 0.192 µM | [15] 0.743 µM | [10] 0.0935 µM | [11] 0.685 µM | [12] 4.69 µM

CCc1cc(C(C)=NOCc2ccc(C3CCCCC3)c(C(F)(F)F)c2)ccc1CN1CC(C(=O)O)C1
inactive: [1] | [2] | [3] | [8]
active: [4] 0.59 µM | [5] 1.48 µM | [13] 0.0372 µM | [7] 20.9 µM | [15] 2.64 µM | [11] 3.06 µM

Cc1cn([C@@H]2O[C@H](CO)[C@@H](O)[C@H]2F)c(=O)[nH]c1=O
not listed: [6] | [13]
inactive: all other assays above

O=C(NCc1ccccc1)[C@H](Cc1ccccc1)NC(=O)[C@@H]1O[C@@H]1C(=O)NCCc1ccc(O)cc1
active: [5] 1.18 µM | [13] 23.5 µM | [9] 23.5 µM | [14] 21.5 µM
inactive: [1] | [2] | [3] | [7] | [8] | [10] | [11]

COc1cc2c(Nc3ccc(Cl)c(Cl)c3F)ncnc2cc1OCC1C[C@@H]2CN(C)C[C@H]2C1
active: [1] 18.7 µM | [4] 0.935 µM | [16] 7.43 µM | [5] 0.935 µM | [13] 2.96 µM | [6] 24.3 µM | [7] 16.6 µM | [8] 18.7 µM | [9] 16.6 µM | [14] 12.1 µM | [15] 14.8 µM | [10] 11.8 µM | [11] 24.3 µM | [12] 18.7 µM
inactive: [2]

O=c1c(O)c(-c2ccc(O)c(O)c2)oc2cc(O)ccc12
active: [1] 13.2 µM | [16] 18.7 µM | [5] 29.6 µM | [13] 20.9 µM | [6] 24.3 µM | [7] 23.5 µM | [9] 16.6 µM | [14] 27.1 µM | [15] 20.9 µM | [10] 16.6 µM | [11] 27.3 µM
inactive: [2] | [3] | [8]

Reference: PubChem BioAssay (NCATS)
